Screening results from PubChem BioAssay.
An excerpt weighted towards active compounds, which were near 4% of everything screened.
EBV LMP1 NFkB: Epstein-Barr LMP1 NF-kappaB reporter inhibition. LMP1-induced NF-kappaB luciferase reporter cells, luminescence. 350,000 tested, 0.69% active. inhibition, % at 12.5 µM; in the data active = inhibition above about 41%; inconclusive = no clear call, values can overlap the other calls
MITF TRPM1 inh: reduces MITF-dependent TRPM1 promoter luciferase signal; SK-MEL-5 TRPM1 promoter luciferase, 24 h; inhibition, % at 12.5 µM; 330,000 tested, 0.83% active;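 active = mean inhibition across replicates of 60% or more, whatever share of single replicates reaches that level; inconclusive = some that reach 60%, reason not given; inactive = mean inhibition across replicates below 60%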
MITF act: increases MITF-driven TRPM1 promoter luciferase signal; SK-MEL-5 TRPM1-promoter luciferase, 24 h; % of positive control, neutral wells = 0; activation, % at 12.5 µM; 300,000 tested, 0.75% active; AID 588334;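 active = mean activation of at least 80% with every replicate also reaching 80%; inconclusive = mean reaches 80% but some replicate falls short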
esBAF inh: inhibitors of esBAF chromatin remodeling in mouse ES cells; Bmi1-luciferase knock-in reporter, 24 h; 100% = twice the neutral-well signal; reporter increase, % at 12.5 µM; 350,000 tested, 2% active; AID 602393; in the data active = activation above about 40%; inconclusive = no clear call, values can overlap the other calls;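 note: a rise in the Bmi1 reporter signal indicates esBAF inhibition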
Wnt act: Wnt/beta-catenin pathway activation. Wnt/beta-catenin reporter cell assay, activator, plate reader. activation, % at 9.35 µM. 300,000 tested, 1.2% active. AID 743398; in the data active = activation above about 30%, passing the limit was not always enough; inconclusive = no clear call, values can overlap the other calls
Statin myotox sup: protects C2C12 myotubes from simvastatin toxicity; rescue of ATP level, % at 7.49 µM; AID 602340; 330,000 tested, 0.78% active; ATP luminescence, 48 h; scaled: DMSO 0, geranylgeraniol control 100;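 active = mean ATP rescue above about 67%, or every replicate alone reaching that limit, limit read from the data, passing the limit was not always enough; inconclusive = no clear call, values can overlap the other calls; inactive = mean under the limit and some replicate under it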;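 note: myotubes were challenged with 10 µM simvastatin during compound exposure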
Large screens that a line does not name were inactive.

COc1ccccc1S(=O)(=O)Cc1ccc(C(=O)N2CCN(c3ccccn3)CC2)o1	none
O=C(COC(=O)c1ccccc1C(=O)c1ccc(Cl)c([N+](=O)[O-])c1)NC1CCCCCC1	EBV LMP1 NFkB 87, MITF TRPM1 inh 100
CC(C)CC(=O)NNC(=O)c1ccc(Cl)cc1	none (no result: esBAF inh, Statin myotox sup)
O=C(NCc1ccccc1Cl)c1ccc(CSc2nc3ccncc3[nH]2)cc1	none
FC(F)Oc1ccc(-c2csc(NNC3=NCCCCC3)n2)cc1	esBAF inh 49
Clc1ccc(SCc2cn3ccccc3n2)cc1	MITF act inconclusive (no result: esBAF inh, Statin myotox sup)
COc1ccc(S(=O)(=O)Nc2ccc3c(c2)CC(=O)N([C@@H](C)CO)C[C@H](C)[C@@H](CN(C)C(=O)Nc2ccccc2)O3)cc1	none (no result: EBV LMP1 NFkB, MITF TRPM1 inh, MITF act, Wnt act)
COc1ccc(/C=C/C(=O)N(C)C2CCS(=O)(=O)C2)cc1OC (stereo not given)	none (no result: Wnt act)
c1ccc(-c2noc(CCC3CCCC3)n2)cc1	MITF act 102.2, esBAF inh inconclusive
CN(C)CCNC(=O)c1ccc(Cl)s1	none
CC(C)Nc1nc(Cl)nc(N(C#N)CN2C(=O)c3ccccc3C2=O)n1	none (no result: esBAF inh, Statin myotox sup)
COc1ccc([C@H]2CC(=O)C=C(c3cc4ccccc4c4ccccc34)C2)cc1	none
CCc1ccc(Nc2n[n+](-c3ccccc3)c(-c3c(Cl)cccc3Cl)s2)cc1	EBV LMP1 NFkB 43.7
CCOC(=O)N1CCC(NC(=O)C2CCCN(Cc3nc(-c4cccc(Cl)c4)oc3C)C2)CC1 (stereo not given)	EBV LMP1 NFkB 53
Cc1cccc(CC(Cc2nc3ccccc3[nH]2)c2nc3ccccc3[nH]2)c1 (stereo not given)	none (no result: esBAF inh, Wnt act, Statin myotox sup)
CCCOc1nnnn1-c1ccccc1	none (no result: MITF act)
COc1ccc(O)c(C(=O)c2cnc3c(c2)c(C)nn3C)c1	none
COC(=O)C1=C(N)N(c2ccccc2C(F)(F)F)C2=C(C(=O)CCC2)C1c1ccc2c(c1)OCO2 (stereo not given)	Statin myotox sup 93
CCCOC(=O)c1ccc2c(c1)C(=O)N(c1ccccc1)C2=O	esBAF inh 58.4 (no result: Wnt act)
O=C(CSc1ncn[nH]1)NCCc1ccc(Cl)cc1Cl	none
O=C(C1CCCCC1)N1CCN(c2ncccn2)CC1	EBV LMP1 NFkB 48 (no result: Wnt act)
CCc1ccc(CN(C)C(=O)c2cc(S(=O)(=O)N3CCOCC3)ccc2N2CCCC2)cc1	none
c1ccc(-c2nc3ccccc3o2)nc1	esBAF inh 46 (no result: Wnt act)
O=C(Nc1ccccc1C(=O)O)c1ccc(NC(=O)C2CC2)cc1	none
O=C(NC1=NCCS1)c1ccc(-c2ccc(Cl)cc2)o1	none (no result: esBAF inh, Wnt act, Statin myotox sup)
NNc1nc2ccc(F)cc2s1	none (no result: esBAF inh, Wnt act, Statin myotox sup)
Cc1ccc(N=Cc2sc(O)c3ccccc23)c(C)c1	esBAF inh 74 (no result: MITF act)
CSCCC(NC(=O)COc1ccccc1)C(=O)N1CCN(c2ccccc2F)CC1 (stereo not given)	none (no result: Wnt act)
Cc1ccc(NC(=O)C(=O)NCc2ccccn2)cc1	MITF act 85 (no result: esBAF inh, Statin myotox sup)
CCN(Cc1ccncc1)C(=O)c1cc(COc2ccc(F)cc2Cl)on1	none
Clc1ccc(Nc2ncnc3c2cnn3-c2ccccc2)cc1	esBAF inh 84.8 (no result: MITF TRPM1 inh, MITF act)
CCC(CC)C(=O)N(C)c1c(C)nc2c(OCC(=O)N(C)C)cccn12	none (no result: EBV LMP1 NFkB, MITF TRPM1 inh, MITF act)
Cc1cccc(C(=O)C2CCN(S(=O)(=O)c3ccc(C(=O)O)cc3)CC2)c1	none
COC(=O)C1CCN(C2CN(Cc3ccc(C)cc3)S(=O)(=O)C2)CC1 (stereo not given)	none (no result: EBV LMP1 NFkB, MITF TRPM1 inh, MITF act)
COc1ccccc1C(CC(=O)c1ccccc1)CC(=O)c1ccccc1	none
Cc1ccc(S(=O)(=O)CCC(=O)N2CCN(c3ccccc3O)CC2)cc1	none
C[C@@H]1CCCCCCCCC(=O)OCCN[C@H](C)CCCCCCCCC(=O)OCCN[C@H](C)CCCCCCCCC(=O)OCCN1	MITF TRPM1 inh 64 (no result: Wnt act)
Cc1cc(OCc2cc(C(=O)N(C)C3CCOCC3)no2)cc(C)c1Cl	esBAF inh 61
O=C(Nc1ccccc1C(=O)NCCCn1ccnc1)c1ccccc1	Statin myotox sup 122
C/C(=N\NC(=O)c1cc(-c2cccs2)nc2ccccc12)c1ccccn1	EBV LMP1 NFkB 72, MITF TRPM1 inh 88
CCOc1cccc(C(=O)Nc2ccc3ccccc3c2)c1	Wnt act 36 (no result: MITF act)
COc1cc(/C=C/C(=O)c2ccc3c(c2)OCCO3)cc(Br)c1OCC(=O)N(C)C	MITF TRPM1 inh 93
COc1ccc2c(c1)c(C(=O)OCCN(C)C)c(C)n2C	Statin myotox sup 105 (no result: Wnt act)
O=c1[nH]c(-c2ccccc2)nc2sc(-c3ccccc3)cc12	none (no result: esBAF inh, Statin myotox sup)
O=C(Nc1ccccc1Cl)c1ccn[nH]1	esBAF inh 51.9 (no result: Wnt act)
N#CCC(=O)Nc1ccc(C(=O)OCC(=O)NC(=O)Nc2ccc3c(c2)OCCO3)cc1	esBAF inh 60.8
COc1ccc2cc(CCNC(=O)c3ccco3)c(=O)[nH]c2c1	Wnt act 34
CCN(CC)c1ccc2nc3ccc(N)cc3[n+](-c3ccccc3)c2c1	EBV LMP1 NFkB 53, MITF TRPM1 inh 93
O=C1CCCC2=C1C(c1ccco1)Nc1ccc(C(=O)c3ccccc3)cc1N2 (stereo not given)	none (no result: Wnt act)
C[C@@H]1CN([C@H](C)CO)C(=O)c2cc(C3=CCCCC3)cnc2O[C@@H]1CN(C)C(=O)c1ccccn1	Statin myotox sup 106 (no result: EBV LMP1 NFkB, MITF TRPM1 inh, MITF act, Wnt act)
CC(=O)Nc1ccc(NC(=O)C(c2ccccc2)c2ccccc2)cc1	EBV LMP1 NFkB 54
COCCNC(=O)c1cccc(OC2CCN(Cc3cccc(C(C)=O)c3)CC2)c1	none (no result: MITF act)
C=CCn1c(COc2cccc3cccnc23)nnc1SCC(=O)O	Statin myotox sup 105.3
CS(=O)(=O)N(CC(=O)NC1CCCCCC1)Cc1ccccc1	none (no result: Wnt act)
O=C1CC(C(=O)Nc2ccccc2)C2(CCCCC2)O1 (stereo not given)	EBV LMP1 NFkB 65 (no result: esBAF inh, Wnt act, Statin myotox sup)
COc1ccc(Cc2c(-c3cccc(Br)c3)nc3ccc(Br)cn23)c(C)c1	none (no result: EBV LMP1 NFkB, MITF TRPM1 inh, MITF act)
COC(C(=O)C(O)C(C)O)C1Cc2cc3cc(OC4CC(OC5CC(O)C(O)C(C)O5)C(O)C(C)O4)c(C)c(O)c3c(O)c2C(=O)C1OC1CC(OC2CC(OC3CC(O)C(OC)C(C)O3)C(O)C(C)O2)C(O)C(C)O1 (stereo not given)	EBV LMP1 NFkB 80 (no result: MITF act, esBAF inh, Statin myotox sup)
Cc1cccnc1NC(=O)c1cc2ccccc2oc1=O	esBAF inh inconclusive, Wnt act 47
C=C(C)COc1ccc2oc(C)c(C(=O)OCCOC)c2c1	Statin myotox sup 106
O=C(c1ccc(Cl)cc1)N1CCCC(c2ccccc2)=N1	Statin myotox sup 80 (no result: Wnt act)
COc1cccc(C(=O)Nc2cccc(-c3nnc(-c4ccco4)o3)c2)c1	none (no result: esBAF inh, Wnt act, Statin myotox sup)
CO/N=C(\CCC(=O)O)c1cccs1	none
COC(=O)c1ccccc1NC(=O)C1CC(=O)N(C2CCCCC2)C1 (stereo not given)	none (no result: Wnt act)
O=S(=O)(c1ccc(Oc2ccc(-c3nnco3)cc2)nc1)N1CCC(Cc2ccccc2)CC1	none (no result: MITF act, Wnt act)
CC(C)CC[n+]1ccccc1/C=C/c1ccc(N(C)C)cc1	MITF TRPM1 inh 73
Cc1cccc(NNC(=O)c2c(F)cccc2Cl)c1	none
CCOC(=O)N1CCN(C(=S)NC(=O)c2nn(C)cc2Br)CC1	Statin myotox sup 125.0
